In PubChem BioAssay (NCATS):
Records with an inconclusive call do not appear. Values without a mark were called inactive. The call rests on the fitted dose curve; in most records, active means well fitted cell-killing curve with a large enough effect; inconclusive means small, poorly fitted or top-dose-only effect, or effect the other way; inactive means flat fitted curve, though single readings scatter. Where a SMILES comes first, the peptide text is derived from it.

Each compound was assayed on HeLa (assay: Primary qHTS to identify gynecologic anti-cancer compounds using libraries of approved drugs and bioactive compounds (AID 1345084; further: nearly all actives have a fitted effect of over 55% in size)). Details: Gynecologic cancer cell panel viability, ATPlite luminescence, 48 h; series mostly up to 57.5 µM; activity change, negative = cytotoxicity: at the top concentration.
How it was run: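 ATP-based viability (ATPlite), 1,000 cells/well, 16 h pre-incubation, 48 h compound at 37 C, 5% CO2, 15 min RT before read.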
On the % scale 0 is the no-effect control and ±100 the full control effect.

Structure (SMILES)	activity change, negative = cytotoxicity
CC(=O)NCC1CN(c2ccc(-c3ccc(CNCc4cn[nH]n4)cc3)c(F)c2)C(=O)O1 (configuration not stated)	21.1%
COC(=O)[C@H](Cc1ccc([N+](=O)[O-])cc1)NC(=O)c1cccc2ccccc12	7.37%
Cn1nccc1-c1ccccc1Oc1ccc(S(=O)(=O)Nc2nccs2)cc1C#N	3.4%
CSCC1OC(n2cnc3c(N)ncnc32)C(O)C1O (configuration not stated)	-4.43%
COc1ccc([C@H]2OC[C@H]3[C@@H]2CO[C@@H]3c2ccc(O[C@@H]3O[C@H](CO)C(O)[C@H](O)[C@H]3O)c(OC)c2)cc1OC (some centres not stated)	-0.983% [at 25.3 µM]
CC1CCC2C(C(=O)O)=CC3(O)CC(C)(C)CC123 (configuration not stated)	2.39%
COc1cccc(CNc2ccc(S(=O)(=O)Nc3nc4ccccc4s3)cc2)c1O	16%
CC(=O)NC(Cc1ccccc1)C(=O)NC(C(=O)O)C(C)C (stereo not drawn) (Ac-Phe-Val-OH; configuration not given here)	-1.06%
C=C1CCC2C(C)(C(=O)OC)CCCC2(C)C1CCC1=CCOC1=O (configuration not stated)	-3.34% [at 38.5 µM]
CC1=C2CC3C(CCC3(C)O)C(C)(O)CC2OC1=O (configuration not stated)	4.45%
Cc1occc1C(=O)n1ccnc1	-1.1%
COc1cc(C(CO)CO[C@@H]2O[C@H](CO)[C@@H](O)[C@H](O)[C@H]2O)ccc1O (some centres not stated)	-0.777% [at 38.5 µM]
CN(C)C(=O)C(O)C(Cc1ccccc1)NC(=O)c1cc2cc(Cl)ccc2[nH]1 (configuration not stated)	10.7%
O=C(CCc1ccccc1)c1c(O)c([C@@H]2O[C@H](CO)[C@@H](O)[C@H](O)[C@H]2O)c(O)c([C@@H]2O[C@H](CO)[C@@H](O)[C@H](O)[C@H]2O)c1O	-2.36% [at 25.3 µM]
CC(O)C1NC(=O)C2CCCN2C1=O (configuration not stated)	2.53%
CC1(C)OC(=O)CC(O)C2(C)C1CC(=O)C1(C)C2C(O)CC2(C)C(c3ccoc3)OC(=O)C3OC321 (configuration not stated)	14.3% [at 25.3 µM]

Structure (SMILES)	activity change, negative = cytotoxicity
CC(=O)OC1CCC2(C)C(CCC3(C)C2CC=C2C4CC(C)(C)CCC4(C)CCC23C)C1(C)C(=O)O (configuration not stated)	9.51% [at 25.3 µM]
C=C(CCO)C(=O)OCC1OCC(OC(=O)C(=C)CCO[C@@H]2O[C@H](COC(=O)C(=C)CCO[C@@H]3O[C@H](CO)[C@@H](O)[C@H](O)[C@H]3O)[C@@H](O)[C@H](O)[C@H]2O)C(O)C1O (some centres not stated)	16.1% [at 25.3 µM]
CC(C)C1CCC(CO)=CC1/C=C(\CO)C(=O)OCC1(O)CCC(C(C)C)C2C=C(C(=O)O)COC(=O)C21 (configuration not stated)	5.89% [at 25.3 µM]
Fc1cccc(CN(C2=NCCN2)c2c(Cl)cccc2Cl)c1	1.5%
C[C@]12CCC[C@](C)(C(=O)O)C1CCC13CC(CO)C(CCC12)C3 (some centres not stated)	6.44% [at 38.5 µM]
O=C(/C=C/c1ccc(O)cc1)OC[C@H]1O[C@H](O[C@@]2(CO)O[C@@H](CO)[C@H](O)[C@H]2O)[C@H](O)[C@@H](O)[C@@H]1O	2.03% [at 25.3 µM]
c1ccc2c(Nc3nnc(-c4ccncc4)s3)cccc2c1	-20.4%
C/C=C/C=C/C=C/C(=O)O[C@@H]1[C@@H](OC)C2=C(C(=O)N(C(CCC(=O)O)C(=O)O)C2)[C@@]2(C)CCCC(C)(C)[C@H]12 (some centres not stated)	-7.87% [at 25.3 µM]
O=C(OC[C@H]1O[C@@H](Oc2ccccc2CO)[C@H](O)[C@@H](O)[C@@H]1O)c1ccccc1	4.81% [at 38.5 µM]
C[C@H]1[C@@H](O)[C@H](O)C2[C@]3(C)C([C@@H](O)[C@H]4OC(=O)[C@@H]1[C@@]24C)[C@](C)(O)C=C[C@H]3O[C@@H]1O[C@H](CO)[C@@H](O)[C@H](O)[C@H]1O (some centres not stated)	6.46% [at 25.3 µM]
COc1ccc(C(=O)NCc2cc(C(C)C)no2)cc1OC1CCN(C)CC1	17.2%
COC(=O)C1C(O)CCC2CN3CCc4c([nH]c5ccccc45)C3CC21 (configuration not stated)	0.375% [at 38.5 µM]
CC(C)=C1C[C@@]2(C)C(=CC1=O)CC[C@@H](O)[C@@H]2C	8.02%
Cc1ccccc1NC(=O)Nc1ccc(CN2C(=O)N([C@@H](CC(C)C)C(=O)N[C@@H](CC(=O)O)c3ccccc3)C(=O)C2(C)C)cc1	-1.82%
CCOC(=O)C(CCc1ccccc1)NC1CCCN2CCCC(C(=O)O)N2C1=O (configuration not stated)	4.63%
COc1c(-c2ccc(O)cc2)cc(OC)c2c1oc1cc(O)c(OC3OC(CO)C(O)C3O)cc12 (configuration not stated)	4.99% [at 25.3 µM]
